From the supplement of paper PMC10037445
Over roughly 2,900 compounds, “NF-kB SEAP reporter activity, fold change vs agonist alone” has its median near 0.99; the highest 2% begin near 2.6. This excerpt belongs to a sample that is enriched for the highest values.

How the values were obtained:
[1] = system: RAW-Dual; assay: NF-kB SEAP reporter activity, fold change vs agonist alone; cytotoxicity flag (confluency mask): not cytotoxic; higher = enhanced NF-kB activity
Procedure, shortened: (§1)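 Reporter activity is given as fold change relative to agonist-alone wells. To measure it, 50 nL of library stock was pin-tooled onto RAW-Dual macrophages (50,000 cells/well, DMEM, 384-well plates), a PRR agonist followed 1 h later, and cells stayed at 37 °C, 5% CO2. Twenty hours on, supernatant was assayed for IRF (QuantiLuc luminescence) and NF-κB (QuantiBlue, 620 nm absorbance), and wells under 70% of agonist-control IncuCyte confluency in both mask sets were marked cytotoxic.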

[2] = system: RAW-Dual; assay: NF-kB SEAP reporter activity, fold change vs agonist alone; higher = enhanced NF-kB activity
Procedure, shortened: as §1

[3] = system: RAW-Dual; assay: NF-kB SEAP reporter activity, fold change vs agonist alone; cytotoxicity flag (confluency mask): cytotoxic (confluency <70% of control); higher = enhanced NF-kB activity
Procedure, shortened: as §1

[4] = agonist: ODN 1826 (TLR9) 0.5 ug/mL
[5] = agonist: Pam2CSK4 (TLR2/6) 0.1 ug/mL
[6] = agonist: Pam3CSK4 (TLR2/1) 0.1 ug/mL
[7] = library stock concentration (final ~1000-fold dilution): 1 mM, cytotoxicity flag (confluency mask): not cytotoxic, agonist: Imiquimod (TLR7) […]
[8] = library stock concentration (final ~1000-fold dilution): 1 mM, cytotoxicity flag (confluency mask): not cytotoxic, agonist: MPLA (TLR4) […]
[9] = library stock concentration (final ~1000-fold dilution): 10 mM, cytotoxicity flag (confluency mask): not cytotoxic, agonist: Imiquimod (TLR7) […]
[10] = library stock concentration (final ~1000-fold dilution): 10 mM, cytotoxicity flag (confluency mask): not cytotoxic, agonist: MPLA (TLR4) […]

CCCCCCOC(=O)c1cc(=O)c(O)c2c(O)c(O)c(OC)cc2c1 (library stock concentration (final ~1000-fold dilution): 1 mM)
NF-kB SEAP reporter activity ([1]; agonist: LPS (TLR4) 0.1 ug/mL): 1.14 | NF-kB SEAP reporter activity [1, 4]: 0.931 | NF-kB SEAP reporter activity [1, 5]: 0.872 | NF-kB SEAP reporter activity [1, 6]: 0.85

CCCCCCOC(=O)c1cc(=O)c(O)c2c(O)c(O)c(OC)cc2c1
NF-kB SEAP reporter activity [2, 7]: 1.03 | NF-kB SEAP reporter activity [2, 8]: 1.23

CCCN(CCC)C(=O)C1=Cc2ccc(-c3ccc(C(=O)N4CCCC4)cc3)cc2N=C(N)C1 (library stock concentration (final ~1000-fold dilution): 1 mM)
NF-kB SEAP reporter activity ([1]; agonist: LPS (TLR4) 0.1 ug/mL): 2.58 | NF-kB SEAP reporter activity [1, 4]: 1.07 | NF-kB SEAP reporter activity [1, 5]: 1.16 | NF-kB SEAP reporter activity [1, 6]: 1.26

CCOC(=O)C1=Cc2ccc(C(F)(F)C(F)(F)F)cc2N=C(N)C1
NF-kB SEAP reporter activity ([2]; library stock concentration (final ~1000-fold dilution): .1 mM, cytotoxicity flag (confluency mask): not cytotoxic, agonist: Imiquimod (TLR7) […]): 0.718 | NF-kB SEAP reporter activity ([2]; library stock concentration (final ~1000-fold dilution): .1 mM, cytotoxicity flag (confluency mask): not cytotoxic, agonist: MPLA (TLR4) […]): 1.18

CCCN(CCC)C(=O)C1=Cc2ccc(-c3ccc(C(=O)N4CCCC4)cc3)cc2N=C(N)C1
NF-kB SEAP reporter activity [2, 7]: 1.22 | NF-kB SEAP reporter activity [2, 8]: 1.82

CCOC(=O)C1=Cc2ccc(C(F)(F)C(F)(F)F)cc2N=C(N)C1 (library stock concentration (final ~1000-fold dilution): .1 mM)
NF-kB SEAP reporter activity ([1]; agonist: LPS (TLR4) 0.1 ug/mL): 1.34 | NF-kB SEAP reporter activity [1, 4]: 1.25 | NF-kB SEAP reporter activity [1, 5]: 1.09 | NF-kB SEAP reporter activity [1, 6]: 1.17

Cl.Nc1ccn(C2OC(CO)C(O)C2O)c(=O)n1 (centres undefined)
NF-kB SEAP reporter activity [2, 9]: 1.72 | NF-kB SEAP reporter activity [2, 10]: 1.42

Cl.Nc1ccn(C2OC(CO)C(O)C2O)c(=O)n1 (centres undefined) (library stock concentration (final ~1000-fold dilution): 10 mM)
NF-kB SEAP reporter activity ([1]; agonist: LPS (TLR4) 0.1 ug/mL): 0.959 | NF-kB SEAP reporter activity [1, 4]: 1.65 | NF-kB SEAP reporter activity [1, 5]: 1.16 | NF-kB SEAP reporter activity [1, 6]: 1.35

C=C1CC[C@@H]2[C@](C)(CO)[C@H](O)CC[C@@]2(C)[C@@H]1/C=C/C1=CCOC1=O
NF-kB SEAP reporter activity [2, 9]: 0.706 | NF-kB SEAP reporter activity [2, 10]: 0.901

C=C1CC[C@@H]2[C@](C)(CO)[C@H](O)CC[C@@]2(C)[C@@H]1/C=C/C1=CCOC1=O (library stock concentration (final ~1000-fold dilution): 10 mM)
NF-kB SEAP reporter activity ([1]; agonist: LPS (TLR4) 0.1 ug/mL): 0.755 | NF-kB SEAP reporter activity [1, 4]: 0.721 | NF-kB SEAP reporter activity [1, 5]: 0.5 | NF-kB SEAP reporter activity [1, 6]: 0.597

Cl.Cl.O=c1cc(CN2CCOCC2)occ1OCCCCCSc1ccnc2cc(C(F)(F)F)ccc12 (library stock concentration (final ~1000-fold dilution): 10 mM)
NF-kB SEAP reporter activity ([3]; agonist: LPS (TLR4) 0.1 ug/mL): 0.81 | NF-kB SEAP reporter activity [3, 4]: 0.603 | NF-kB SEAP reporter activity [3, 5]: 0.59 | NF-kB SEAP reporter activity [3, 6]: 0.529

Cl.Cl.O=c1cc(CN2CCOCC2)occ1OCCCCCSc1ccnc2cc(C(F)(F)F)ccc12
NF-kB SEAP reporter activity ([2]; library stock concentration (final ~1000-fold dilution): 10 mM, cytotoxicity flag (confluency mask): cytotoxic (confluency <70% of control), agonist: Imiquimod (TLR7) […]): 0.953 | NF-kB SEAP reporter activity ([2]; library stock concentration (final ~1000-fold dilution): 10 mM, cytotoxicity flag (confluency mask): cytotoxic (confluency <70% of control), agonist: MPLA (TLR4) […]): 0.895

Fc1ccc(CNc2ncnc3ccc(F)cc23)cc1
NF-kB SEAP reporter activity [2, 9]: 0.988 | NF-kB SEAP reporter activity [2, 10]: 1.47

Nc1ncnc2[nH]nc(Nc3ccc(F)cc3)c12
NF-kB SEAP reporter activity [2, 9]: 1.13 | NF-kB SEAP reporter activity [2, 10]: 2.6

Nc1ncnc2[nH]nc(Nc3ccc(F)cc3)c12 (library stock concentration (final ~1000-fold dilution): 10 mM)
NF-kB SEAP reporter activity ([1]; agonist: LPS (TLR4) 0.1 ug/mL): 6.5 | NF-kB SEAP reporter activity [1, 4]: 1.43 | NF-kB SEAP reporter activity [1, 5]: 0.872 | NF-kB SEAP reporter activity [1, 6]: 1.26

Fc1ccc(CNc2ncnc3ccc(F)cc23)cc1 (library stock concentration (final ~1000-fold dilution): 10 mM)
NF-kB SEAP reporter activity ([1]; agonist: LPS (TLR4) 0.1 ug/mL): 2.47 | NF-kB SEAP reporter activity [1, 4]: 1.19 | NF-kB SEAP reporter activity [1, 5]: 1.06 | NF-kB SEAP reporter activity [1, 6]: 1.25

COc1cc2c(cc1Cc1cccc(Cl)c1F)c(=O)c(C(=O)O)cn2C(CO)C(C)C (centres undefined) (library stock concentration (final ~1000-fold dilution): 10 mM)
NF-kB SEAP reporter activity ([1]; agonist: LPS (TLR4) 0.1 ug/mL): 1.45 | NF-kB SEAP reporter activity [1, 4]: 1.08 | NF-kB SEAP reporter activity [1, 5]: 0.664 | NF-kB SEAP reporter activity [1, 6]: 0.625

COc1cc2c(cc1Cc1cccc(Cl)c1F)c(=O)c(C(=O)O)cn2C(CO)C(C)C (centres undefined)
NF-kB SEAP reporter activity [2, 9]: 1.06 | NF-kB SEAP reporter activity [2, 10]: 1.17
